In PubChem BioAssay (NCATS):
Inconclusive results are not listed. The source made the active and inactive calls. Unless noted, the rule behind the calls is not given here.

What was measured:
[1] = qHTS profiling of the MIPE4 collection as inhibitors of Plasmodium falciparum (3D7) proliferation (AID 743344);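 note: scaled between DMSO vehicle wells and 0.29 µM artemisinin as full inhibition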; conditions: P. falciparum 3D7 in erythrocytes, SYBR Green DNA fluorescence, 72 h; at 28.5 µM unless noted
Procedure, shortened: (§1)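 Parasite DNA was quantified by SYBR Green I fluorescence (ex 485, em 535 nm) after overnight lysis in saponin/Triton buffer at room temperature. Cultures at 0.3% parasitemia and 2.5% hematocrit were first exposed to compound for 72 h at 37 C; signals were normalised to artemisinin (0.29 uM) and vehicle wells.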

[2] = qHTS profiling of the MIPE4 collection as inhibitors of Plasmodium falciparum (DD2) proliferation (AID 743345); conditions: P. falciparum Dd2 in erythrocytes, SYBR Green DNA, 72 h; at 28.5 µM unless noted
Procedure, shortened: as §1

[3] = qHTS profiling of the MIPE4 collection as inhibitors of Plasmodium falciparum (DD2) proliferation (Rep 2) (AID 743346); conditions: P. falciparum Dd2 in erythrocytes, SYBR Green DNA, 72 h; at 28.5 µM unless noted
Procedure, shortened: as §1

[4] = qHTS profiling of the MIPE4 collection as inhibitors of Plasmodium falciparum (HB3) proliferation (AID 743347);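 note: plate controls were DMSO vehicle wells for no effect and artemisinin wells for full effect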; conditions: P. falciparum HB3 in erythrocytes, SYBR Green DNA, 72 h; at 28.5 µM unless noted
Procedure, shortened: as §1

[5] = High-throughput drug toxicity screening in the BPDCN cell line Gen2.2 (AID 1224824); conditions: Gen2.2 BPDCN cells; at 45.8 µM (top of the series) unless noted
Procedure, shortened: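 CellTiter-Glo luminescence after 48 h compound exposure of Gen2.2 cells; percent activity set with DMSO as 100% and bortezomib (9.2 uM final) as 0%. Cells seeded at 500 per well, RPMI + 10% FBS, 37 °C.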

[6] = High-throughput drug toxicity screening in the BPDCN cell line Cal-1 (AID 1224825); conditions: Cal-1 BPDCN cell viability, qHTS; at 45.8 µM (top of the series) unless noted
Procedure, shortened: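 CellTiter-Glo luminescence after 48 h compound exposure; percent activity scaled with DMSO as 100% and bortezomib (9.2 uM final) as 0%. Cal-1 cells seeded at 500/well in RPMI, 10% FBS, no phenol red.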

[7] = qHTS assay for measurement of the activity of small molecule inhibitors on Zika virus induced Caspase-3 activity in human iPSC derived neural progenitor cells (hNPCs) (AID 1224857; active = well fitted curve in the direction sought with a large enough effect; an effect the other way counts as inactive or inconclusive; note: % of control where 0% means no effect; nearly all actives have a fitted effect of over 65% in size)
Procedure, shortened: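 After overnight (16–20 h) culture at 350 cells/well, hNPCs get compound, then ZIKV 2 FFU/cell one hour later. Six hours on, Caspase-Glo 3/7 is added and luminescence measured.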

[8] = qHTS assay for measurement of the activity of small molecule inhibitors on Zika virus induced Caspase-3 activity in human astrocytoma cells (AID 1224859; active = well fitted curve in the direction sought with a large enough effect; an effect the other way counts as inactive or inconclusive;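 note: plate controls were ZIKV-infected untreated cells for no effect and uninfected cells for full effect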)
Procedure, shortened: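 Inhibition of Zika-induced caspase-3/7 activity: SNB-19 cells, 1 h compound pretreatment, ZIKV 2 FFU/cell for 6 h at 37 C, Caspase-Glo luminescence read-out.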

[9] = qHTS Screen of the MIPE 4.0 Collection Against Ewings Sarcoma (RDES) (AID 1259252; active = well fitted curve in the direction sought with a large enough effect; an effect the other way counts as inactive or inconclusive; note: nearly all actives have a fitted effect of over 35% in size; note: potency is the fitted concentration of half-maximal effect)
Procedure, shortened: (§2)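 Viability screen: 48 h incubation at 37C, 95% humidity, 5% CO2 with serially titrated compound, followed by CellTiter-Glo readout.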

[10] = qHTS Screen of the MIPE 4.0 Collection Against Ewings Sarcoma (TC71) (AID 1259253; active = well fitted curve in the direction sought with a large enough effect; an effect the other way counts as inactive or inconclusive; note: nearly all actives have a fitted effect of over 40% in size; note: potency is the fitted concentration of half-maximal effect)
Procedure, shortened: as §2

[11] = qHTS Screen of the MIPE 4.0 Collection Against Ewings Sarcoma (TC32) (AID 1259256; active = well fitted curve in the direction sought with a large enough effect; an effect the other way counts as inactive or inconclusive; note: nearly all actives have a fitted effect of over 45% in size; note: potency is the fitted concentration of half-maximal effect)
Procedure, shortened: as §2

[12] = qHTS profiling for inhibitors of Plasmodium falciparum (DD2) proliferation (AID 743323); conditions: lower = more inhibition; at 28.7 µM (top of the series) unless noted
Procedure, shortened: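 SYBR Green fluorescence (ex 485, em 535 nm) of lysed cultures gives parasite DNA content; wells normalized to artemisinin (0.29 uM) and DMSO controls. Infected red cells: 0.3% parasitemia, 2.5% hematocrit, 72 h, 37 C.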

[13] = qHTS profiling for inhibitors of Plasmodium falciparum (HB3) proliferation (AID 743324; active = well fitted curve in the direction sought with a large enough effect; an effect the other way counts as inactive or inconclusive;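 note: 100% = DMSO vehicle wells and 0% = artemisinin-treated control wells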); conditions: Plasmodium falciparum HB3 blood-stage proliferation; at 28.7 µM (top of the series) unless noted
Procedure, shortened: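 SYBR Green fluorescence (485 ex/535 em) of lysed cultures, incubated overnight at room temperature in the dark, quantifies parasite DNA. Infected erythrocytes at 0.3% parasitemia and 2.5% hematocrit were exposed 72 h; values normalized to DMSO and 0.29 uM artemisinin controls.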

[14] = qHTS assay to identify small molecule inhibitors of chordoma cells - UCH-1 (AID 1259355; active = well fitted curve in the direction sought with a large enough effect; an effect the other way counts as inactive or inconclusive; note: % is set by controls: 0 for no effect and ±100 for the full control effect; nearly all actives have a fitted effect of over 55% in size)
Procedure, shortened: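 Screening used approved and investigational drugs in 15-point titration against 800 seeded cells per well. A fixed combination of auranofin with camptothecin, doxorubicin, rubitecan and topotecan followed compound addition, and growth was scored by CellTiter-Glo after 48hr.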

[15] = qHTS assay to identify small molecule inhibitors of chordoma cells - UCH-2 (AID 1259356; active = well fitted curve in the direction sought with a large enough effect; an effect the other way counts as inactive or inconclusive; note: % is set by controls: 0 for no effect and ±100 for the full control effect)
[16] = qHTS Screen of the MIPE 4.0 Collection Against Ewings Sarcoma (EW8) (AID 1259255; active = well fitted curve in the direction sought with a large enough effect; an effect the other way counts as inactive or inconclusive;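 note: 100% = DMSO-treated cells and 0% = medium-only wells without cells; nearly all actives have a fitted effect of over 35% in size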)
Procedure, shortened: as §2

[17] = Identifying Small Molecule Inhibitors of Pancreatic Cancer Stem Cells (A278, Adherent) (AID 1259361; active = well fitted curve in the direction sought with a large enough effect; an effect the other way counts as inactive or inconclusive;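 note: viability read after 48 h compound exposure; nearly all actives have a fitted effect of over 35% in size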)
Procedure, shortened: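 Monolayer and spheroid cultures are compared. Spheroids form over 14 days in stem cell medium on hydrogel-coated low-attachment plates, then are exposed to compound for 48 h before CellTiter-Glo luminescence.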

Structure (SMILES)	parasite growth, % of DMSO control [1] [%]	parasite growth remaining, % of DMSO control (lower = more inhibition) [2] [%]	parasite growth, % of control (lower = inhibition) [3] [%]	growth, % of control [4] [%]	cell viability, % of control (lower = more cytotoxic) [5] [%]	viability (% of control) [6] [%]	Potency [7]	Potency [8]	Potency [9]	Potency [10]	Potency [11]	activity, percent of control [12] [%]	remaining proliferation (% of control), lower = more inhibition [13] [%]	outcome [14]	outcome [15]	Potency [16]	IC50 (viability decrease) [17]
O=C(O)C1=CC(O)C(O)[C@H](O)C1 (stereo partly specified)	92.4	55.1	86.5	51.8	146	105	inactive	inactive	inactive	inactive	inactive						
O=C(CC12CC3CC(CC(C3)C1)C2)Nc1cccc2nc(NCCNCCO)ccc12	4.99	13.2	15.5	4.24	5.97	5.92	inactive	inactive	14.8 µM (active)	7.43 µM (active)	13.2 µM (active)						
Cc1nc(NC(=O)N2CCC[C@@H]2C(N)=O)sc1-c1csc(C(C)(C)C)n1	16.4	80.7	28.5	14.5	14.1	55.1	inactive	inactive	5.26 µM (active)	6.62 µM (active)	6.62 µM (active)						
COc1cc2nccc(Oc3ccc(NC(=O)Nc4cc(C)on4)c(Cl)c3)c2cc1OC	7.24	22.7	27.3	3.73	52.1	13	inactive	inactive	2.35 µM (active)	2.64 µM (active)	2.96 µM (active)	62	11.5				
CCOC(=O)[C@H](CCc1ccccc1)N[C@@H](C)C(=O)N1CCCC1C(=O)O (stereo partly specified)	53.7	91.5	75.7	95.2	190	76.8	inactive	inactive	20.9 µM (active)	16.6 µM (active)	16.6 µM (active)						
CC[C@H](C)n1cc(C)c2c(C(=O)NCc3c(C)cc(C)[nH]c3=O)cc(-c3ccc(N4CCNCC4)nc3)cc21	4.84	8.83	8.77	6.2	133	39.5	inactive	inactive	23.5 µM (active)	11.8 µM (active)	18.7 µM (active)						
CN1CCN2c3ncccc3Cc3ccccc3C2C1 (stereo unspecified)	85.3	93.6	50.4	75.6	260	112	inactive	inactive	inactive	inactive	inactive			inactive	inactive		
C[C@]12C=CC(=O)C=C1CC[C@@H]1[C@@H]2[C@@H](O)C[C@@]2(C)[C@@H]1CC[C@]2(O)C(=O)CO	84.7	100	86.4	78	87.5	14.3	inactive	inactive	inactive	inactive	inactive						
Cc1ccc(NC(=O)Nc2cc(C(F)(F)F)ccc2F)cc1Nc1ccc2c(c1)NC(=O)C2=Cc1ccc[nH]1	8.05	14.1	21.7	10.9	4.16	2.92	inactive	inactive	23.5 µM (active)	26.4 µM (active)	26.4 µM (active)						
CC(=O)O[C@]1(C(C)=O)CC[C@H]2[C@@H]3C=C(Cl)C4=CC(=O)[C@@H]5C[C@H]5[C@]4(C)[C@@H]3CC[C@@]21C	21.6	22.5	18.7	20.1	42.4	18	inactive	inactive	9.35 µM (active)	13.2 µM (active)	16.6 µM (active)						
CN(C)CCOc1ccc(C(=C(CCCl)c2ccccc2)c2ccccc2)cc1				27	103	111	inactive	inactive	1.66 µM (active)	3.72 µM (active)						inactive	
CC(C)Oc1cc(Nc2nc(N[C@@H](C)c3ccc(F)cn3)ncc2Cl)[nH]n1	9.44	10.8	23.2	14.7	93	15.5	inactive	inactive	16.6 µM (active)	16.6 µM (active)	16.6 µM (active)	5.44	3.28				13.2 µM (active)
CCCCC(C)(C)[C@H](O)C=C[C@H]1[C@H](O)CC(=O)[C@H]1CC=CCCCC(=O)O	76.7	135	39.2	75.8	29.2	11.7	inactive	inactive	inactive	18.7 µM (active)	23.5 µM (active)						
O=C(CCCN1CCN(c2ccc(F)cc2)CC1)NC1c2ccccc2CSc2ccccc21 (stereo unspecified)	76	98.7	80.9	57.9	91.5	58.7	inactive	inactive	14.8 µM (active)	16.6 µM (active)	16.6 µM (active)						
Nc1[nH]nc2nnc(-c3c(-c4ccccc4)nn4ccccc34)cc12	25	97	46.8	26	5.31	6.85	inactive	inactive	5.9 µM (active)	8.33 µM (active)	11.8 µM (active)						
Cc1nn(Cc2ccccc2Cl)c(C)c1CN(C)CC(O)COc1ccc(Cl)cc1 (stereo unspecified)	9.8	18.8		7.87	18	53.4	inactive	inactive	23.5 µM (active)	23.5 µM (active)	23.5 µM (active)	18.1	8.74				
